Measurements taken from PubChem BioAssay AID2732 (Emory University Molecular Libraries Screening Center, 2010).
Hit rate of the full screen: of about 220,000 compounds, about 8,200 (3.7%) were called active. The entries come from a sample that favours actives as a whole. Values without a mark were called inactive.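 The calls were made as follows: active = compounds that reduced the stress-induced luciferase reporter signal by more than about 70% of percent inhibition (limit read from the data); inactive = the rest.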

Experiment: inhibitors of CHOP promoter induction, primary screen, cell-based, unfolded protein response, luciferase reporter (AID 2732);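 also: 0% = tunicamycin plus vehicle and 100% = wells without tunicamycin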
Conditions: CHO-K1 CHOP-promoter luciferase, tunicamycin-induced, 15-18 h; at 10 µM; hits give high values

| SMILES | inhibition |
| --- | --- |
| Cc1ccc2cc(/C=N/NC(=O)[C@@H]3CCCN3)c(Cl)nc2c1 | 13.2% |
| COc1ccc(/C=C/C(=O)Nc2cccnc2)cc1OC | 2.86% |
| Cc1cccc(-n2c(N)c(C(=O)N3CCN(C)CC3)sc2=S)c1 | -3.45% |
| CCOC(=O)CC1C(=O)NCCN1c1nc2c(C)cccn2c(=O)c1/C=C1\SC(=S)N(C(C)CC)C1=O (configuration not stated) | 5.91% |
| Cc1ccc(C(=O)OC2CCCN(C)C2)cc1 (configuration not stated) | 7.84% |
| CCOC(=O)c1cc(Sc2ccccc2N)cc(C(=O)OCC)n1 | 15.6% |
| CC(=O)c1ccc(S(=O)(=O)N2CCN(C(=O)/C=C/c3ccc4ccccc4n3)CC2)cc1 | 60% |
| N#Cc1ccccc1NC(=O)COc1c(Br)cc(Br)c2cccnc12 | 88.1% (active) |
| CC(C)c1nc(SCC(=O)NC(=O)NC(C)(C)C)n[nH]1 | 18.7% |
| COc1cc(C(CCN2CCN(c3ccccc3)CC2)c2c(OC)cc(OC)c3ccc(=O)oc23)cc(OC)c1OC (configuration not stated) | -15.7% |
| Cc1cc(-c2n[nH]c(=S)n2/N=C/C(Br)=C/c2ccccc2)n[nH]1 | 106% (active) |
| COc1ccc(-c2csc(Nc3ccc(O)cc3)n2)cc1 | 18.9% |
| Cc1ccc(Oc2cc(NC(=O)CCCn3nc(C)c([N+](=O)[O-])c3C)cc([N+](=O)[O-])c2)cc1 | 71.1% (active) |
| O=C(NC(Nc1nc2ccc([N+](=O)[O-])cc2s1)(C(F)(F)F)C(F)(F)F)c1ccccc1 | 106% (active) |
| O=C(NN1C(=O)C2C(C1=O)C1C=CC2C12CC2)c1ccccc1Cl (configuration not stated) | 3.92% |
| Cc1nnc(SCC(=O)N/N=C/c2cn(-c3ccccc3)nc2-c2ccc(F)cc2)n1-c1ccccc1 | 97.1% (active) |
| COC(=O)c1ccc(S(=O)(=O)N(CCO)Cc2ccccc2)n1C | -4.99% |
| COc1ccccc1N(CC(=O)Nc1ccc(C(F)(F)F)cc1)S(C)(=O)=O | 12.5% |
| COC(=O)c1ccc(Oc2nc(Nc3ccc(F)cc3)nc(N3CCCC3)n2)cc1 | 73.6% (active) |
| CNCC(O)c1ccc(O)c(O)c1 (configuration not stated) | -0.79% |
| Cc1ccc(S(=O)(=O)/N=C(/NC(=S)Nc2c(C)n(C)n(-c3ccccc3)c2=O)c2ccccc2)cc1 | 5.21% |
| CCCCC(CC)CNC(=O)CCCCn1c(=O)[nH]c2ccsc2c1=O (configuration not stated) | 10.3% |
| O=C(CCCN1C(=O)/C(=C\c2ccccc2)SC1=S)Nc1ccccc1O | 27% |
| O=C(Cc1c(F)cccc1Cl)Nc1ncc([N+](=O)[O-])s1 | 9.25% |
| C=CCn1c(Oc2ccc(C(=O)OC)cc2)nc2c1c(=O)n(C)c(=O)n2C | 3.03% |
| O=C(OCC(=O)c1cccs1)C1=COCCO1 | 17.6% |
| COc1ccc(NS(=O)(=O)c2ccc(NC(=S)NC(=O)/C=C/c3ccc(C)cc3)cc2)nn1 | 95.5% (active) |
